Assay results: PubChem BioAssay AID567 (The Scripps Research Institute Molecular Screening Center, 2006)
Hit rate of the full screen: of about 65,000 compounds, about 370 (0.57%) were called active.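 The calls were made as follows: active = activation above the screen-wide mean activation plus 3 SD (cut at about 19% in these data); inactive = the rest.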 Shown is part of a subset that was picked to be rich in actives.

The compounds below were run against 5-hydroxytryptamine receptor 1A (Homo sapiens) (UniProt P08908) (assay: human 5-HT1a receptor agonists, primary screen, cell-based, CHO, Ga15 NFAT-bla reporter (AID 567;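 also: 0% = DMSO wells and 100% = 5-CT at EC100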)). Details: CHO 5-HT1a Ga15 NFAT-bla reporter, FRET ratio; at 10 µM; stronger effect = higher value; 0% basal, 100% maximal reference agonist.
Sequence of 5-hydroxytryptamine receptor 1A (Homo sapiens) (P08908 whole entry, looked up): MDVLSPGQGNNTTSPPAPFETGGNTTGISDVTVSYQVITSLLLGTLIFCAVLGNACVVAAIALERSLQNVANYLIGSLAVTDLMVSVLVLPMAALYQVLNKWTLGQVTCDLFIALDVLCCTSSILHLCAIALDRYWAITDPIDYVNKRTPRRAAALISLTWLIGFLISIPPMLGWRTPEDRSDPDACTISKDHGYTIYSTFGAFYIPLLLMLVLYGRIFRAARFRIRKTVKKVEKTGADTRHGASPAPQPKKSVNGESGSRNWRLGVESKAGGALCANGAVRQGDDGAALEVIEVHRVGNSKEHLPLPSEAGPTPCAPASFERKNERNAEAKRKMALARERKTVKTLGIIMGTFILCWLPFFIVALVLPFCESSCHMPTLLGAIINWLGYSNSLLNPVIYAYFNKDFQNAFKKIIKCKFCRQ
With `O=C(CCn1c(=S)[nH]c2ccccc2c1=O)NCCCN1CCCC1=O` the activation was -0.9% (inactive).
With `Cc1cc(NC(=O)c2cnn3cccnc23)n(-c2ccccc2)n1` the activation was 1.07% (inactive).
`CC1CCCN(c2ccc(C(=O)NCCc3ccccc3)cn2)C1` (centres undefined) was tested, and the activation was -0.9% (inactive).
For `COc1cccc(-n2c(Cc3cc(=O)[nH]c(=O)[nH]3)nnc2SCC(=O)Nc2ccccc2)c1`, the activation was -5.6% (inactive).
In the case of `CN(C)/C=C1/Nc2ccccc2C1=O`, the activation is reported as -1.11% (inactive).
In the case of `O=S(=O)(N1CCOCC1)N1CCN(c2ccccc2F)CC1`, the activation is reported as -0.75% (inactive).
In the case of `O=C(C1=C(O)C(=O)N(c2ncccn2)C1c1cccs1)c1ccco1` (centres undefined), the activation is reported as -1.27% (inactive).
With `COC(=O)CNC(=O)c1ccc2c(c1)S(=O)(=O)c1ccccc1C2=O` the activation was 1.02% (inactive).
`O=c1ccc2cc(S(=O)(=O)N3CCN(c4ccccc4)CC3)ccc2o1` was tested, and the activation was -2.8% (inactive).
For `COC(=O)c1ccc(C2NC(=O)NC(C)=C2C(=O)N(C)C)cc1` (centres undefined), the activation was -3.69% (inactive).
`CCC12CN3CC(CC)(CN(C1)C31C(=O)N(C)c3ccc(C)cc31)C2=O` (centres undefined) was tested, and the activation was -2.01% (inactive).
For `O=C(O)c1ccc(F)c(S(=O)(=O)Nc2ccccc2)c1`, the activation was 1% (inactive).
`O=C(c1ccc(S(=O)(=O)N2CCOCC2)cc1)N1CCN(c2ccccc2)CC1` was tested, and the activation was -2.91% (inactive).
For `CC(=O)Cc1nsc(NC(=O)c2csc3c2CCCC3)n1`, the activation was 0.34% (inactive).
In the case of `O=C1c2ccncc2C(=O)N1C1CCCCC1`, the activation is reported as -3.22% (inactive).
For `CCn1c(SCC(=O)Nc2nccs2)nnc1-c1ccncc1`, the activation was -0.84% (inactive).
With `O=C(NC1CC2CCCC(C1)N2C(=O)N1CCCCC1)C1CCCCC1` (centres undefined) the activation was 2.68% (inactive).
With `CC(=O)NS(=O)(=O)c1ccccc1` the activation was -2.33% (inactive).
`Fc1cnc(N2CCOCC2)nc1NCc1ccccc1` was tested, and the activation was -1.58% (inactive).
In the case of `O=C(CSc1nnc(-c2ccco2)o1)NCC(=O)c1ccccc1`, the activation is reported as 0.23% (inactive).
In the case of `COc1cccc2c(C)c(C(=O)O)[nH]c12`, the activation is reported as 1.98% (inactive).
`CCOC(=O)NC(C(F)(F)F)(C(F)(F)F)P(=O)(c1ccccc1)c1ccccc1` was tested, and the activation was -0.98% (inactive).
`CC(=O)Nc1ccc(S(=O)(=O)Nc2nc3n(n2)C(c2ccccc2)CC(=O)N3)cc1` (centres undefined) was tested, and the activation was -0.5% (inactive).
In the case of `Cc1cnc(NC(=O)CSc2nnc(-c3ccc(Cl)cc3Cl)n2N)s1`, the activation is reported as -1.25% (inactive).
`Cc1nonc1OCCn1nnnc1N` was tested, and the activation was 0.59% (inactive).
For `CCOC(=O)CN(C(=O)CN1CCOCC1)c1ccc(Br)cc1`, the activation was -0.22% (inactive).
For `O=C(Cn1cnc2c(nnn2Cc2ccc(F)cc2)c1=O)NCc1ccc2c(c1)OCO2`, the activation was -1.47% (inactive).
In the case of `COC(=O)c1ccc(S(=O)(=O)c2ccc(C(=O)OC)s2)s1`, the activation is reported as 2.5% (inactive).
In the case of `CCC(C(=O)N1CCOCC1)n1c(C(=O)OC)cc2occc21` (centres undefined), the activation is reported as -0.28% (inactive).
In the case of `CCOC(=O)C(C)Oc1cccc2c(=O)n(CC(=O)N3CCc4ccccc43)ccc12` (centres undefined), the activation is reported as -0.82% (inactive).
With `O=C(CCn1c(=O)[nH]c2ccccc2c1=O)NCCCN1CCN(c2cccc(Cl)c2)CC1` the activation was 21.7% (active).
With `CC(C)Cn1c(N)c(C(=O)NCc2cccs2)c2nc3ccccc3nc21` the activation was 77.6% (active).
In the case of `CCOc1ccc2nc(SC(CC)C(=O)Nc3cc(C)on3)sc2c1` (centres undefined), the activation is reported as 0.42% (inactive).
With `COc1ccc(C)cc1NC(=O)c1[nH]c(C)c(C(C)=O)c1C` the activation was 43.5% (active).
`CC(=O)c1ccc(N2C(=NC(=O)C(C)C)SC3CS(=O)(=O)CC32)cc1` (centres undefined) was tested, and the activation was -1.94% (inactive).
With `CC1CCCC(C)N1CCCNC(=O)c1cc2c(=O)n(C)c3ccccc3c2n1C` (centres undefined) the activation was -1.82% (inactive).
With `CC1CCN(C(=O)Cn2cc(C(=O)c3ccco3)c3ccccc32)CC1` the activation was -0.71% (inactive).
For `CCCOC(=O)c1[nH]c2c(c1C)C(=O)CC(c1cc(OC)c(OC)c(OC)c1)C2` (centres undefined), the activation was -1.49% (inactive).
For `CCOc1ccc2[nH]c(=O)c(C(c3nnnn3CCOC)N3CCOCC3)cc2c1` (centres undefined), the activation was -1.3% (inactive).
In the case of `O=C(COC(=O)CCc1c[nH]c(=O)[nH]1)Nc1ccccc1Cl`, the activation is reported as -0.97% (inactive).
In the case of `CCOC(=O)C1CCN(C(c2cc3cc(C)cc(C)c3[nH]c2=O)c2nnnn2C2CCCCC2)CC1` (centres undefined), the activation is reported as -0.97% (inactive).
For `CCN1C(=O)C(C(=O)NC(C)c2ccccc2)C2CC1(C)Oc1ccccc12` (centres undefined), the activation was -0.28% (inactive).
With `CCc1c(C)nc2cc(-c3cccs3)[nH]n2c1=O` the activation was -3.62% (inactive).
In the case of `COc1ccc(-c2nnc(SCC(=O)NC3CCCCC3)o2)cc1OC`, the activation is reported as -1.36% (inactive).
For `CC1=C(C(=O)OCc2ccccc2)C(c2ccco2)n2ncnc2N1` (centres undefined), the activation was 2.82% (inactive).
With `CCOC(=O)C1=C(C)NC(C)=C(C(=O)OCC)C1c1ccccn1` the activation was -1.2% (inactive).
In the case of `CCOC(=O)Cc1csc(NC(=O)CSc2nc(C)cc(=O)[nH]2)n1`, the activation is reported as -1.16% (inactive).
With `Cn1c(C(=O)NCCCN2CCN(c3cccc(Cl)c3)CC2)cc2c(=O)n(C)c3ccccc3c21` the activation was 36.5% (active).
In the case of `CCOc1cc(C2C(C(=O)OC)=CN(C3CCCC3)C=C2C(=O)OC)cc(Br)c1O`, the activation is reported as 14.4% (inactive).
With `COc1cccc2c(=O)n(CC(=O)N3CCCCCC3)ccc12` the activation was -2.41% (inactive).
In the case of `CNC(=O)c1nnn(-c2ccccc2)c1C(=O)NC`, the activation is reported as -1.73% (inactive).
With `CNC(=O)CSc1nnc(CCc2ccccc2)n1-c1ccccc1` the activation was 0.04% (inactive).
`CN(c1nc2ccccc2n2c(-c3ccco3)nnc12)S(=O)(=O)c1ccccc1` was tested, and the activation was 0.58% (inactive).
`CCOc1ccc(NS(=O)(=O)c2ccc(OCC(=O)NCCCOC)cc2)cc1` was tested, and the activation was -1.21% (inactive).
In the case of `Cc1noc(NS(=O)(=O)c2ccc(NC(=O)C34CCC(CC3)C4)cc2)c1C`, the activation is reported as 0.73% (inactive).
In the case of `O=C(NCc1ccco1)c1ccc(CS(=O)(=O)Cc2ccc(F)cc2)o1`, the activation is reported as -3.1% (inactive).
`Cc1nc2ccccc2cc1O` was tested, and the activation was 0.14% (inactive).
In the case of `CC(=O)Cc1nsc(NC(=O)c2ccc(COc3ccc(C)cc3)o2)n1`, the activation is reported as -1.31% (inactive).
For `O=C1CCC(Cc2ccccc2)N1` (centres undefined), the activation was -0.21% (inactive).
